# Measured values taken from the supplement of paper PMC6555819.
# Tested on: FXR:RXRa (NR concentration 270 nM, RXRa partner concentration 90 nM)
# Assay: PBM binding z-score (relative to random genomic background probes); higher = stronger binding; sequences stand for … in GC…GCGATTGACAGCGTAGAATGAAGG
# In short: (§1)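 Regression normalization was applied to scanned fluorescence from custom Agilent 4×180K protein-binding microarrays. Before scanning, arrays were incubated 1 h with ligand-free nuclear receptor dimers, and binding was detected with antibodies against each partner (one per run). Binding z-scores use the random background probes as reference.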
row,Sequence,PBM binding z-score
1,ACAGACAGGTGAGTGAAGCTAACTCAGCTGGACG,-0.673
2,ATCTCTAGGTAACAAAGTTCAGTGAATGCCGAAC,0.948
3,ACTATTAGTAGAGACGAGGGCAACCGATAGGTTG,0.0303
4,GCAGACAGGTGAAACGCCGGTAACTCAGGGTGGC,-0.365
5,ATCTCTAGGTAAGACTCAGTTCACTGAAGAACGC,0.642
6,CGTCCAAGGTCAATGCTATGTCAGTGAAAGCATT,6.33
7,CGTCCAAGGTCATAGGAGGTCAGTGAAGACAGAT,7.58
8,CGTCCAATGTCAGCAGGTCAGTGAAAGCGACGTG,0.418
9,CCTCCAAGGTCAGCAGGTCAGTGAAAGCGACGTG,5.51
10,TCTTGTAGATCAACAAGAGGTTAAGAAAGATCGA,0.445
11,GGAACGAGGGCATTCGTGTTGATAGCATGGCGAT,0.778
12,GCTAGCAGGCCATTTCGGTCACTCAATGACGGGC,-0.325
13,TCTAGTTGGTCACGGAGGTCTCACACGACGGGTA,0.555
14,ATATGTAGGTTCGCTGGGGTCATTCAGACTAGGC,4.11
15,CCAGACAGGTGAAAGGTAACACAGTCTGGTACGC,0.883
16,CGAACTAGGTCAAGGACAATGAATCTCCGCACGC,3.47
17,CAAACTAGGTCAAACGTCAAAGTCGAGCCAACCA,5.56
18,CCTTCCGGGTCACTCCAGGTTATAGCATCGGAGT,4.29
19,ACTAGCAGGACAAGGGTCACTCAAGATTAGTCCG,2.6
20,ACTCCGAGGACAAAGGTCAGAGCTACGCCAGTGA,4.86

row,Sequence,PBM binding z-score
1,CCTAGTTGGTCAAGGGCACACACGCTATAGGTAC,0.355
2,ACTCGGAGGACAAAGGTTAGAGCTACGCCAGTGA,0.928
3,CCTAGCAGCCCAGGGTCACTCAAGCATTTCGCTT,2.06
4,CGTCCAAGGTCATAGGAGGTCAGAGAAGACAGAT,8
5,CAAACTAGGTCATGAGGTCAAAGTCCGCTTCCCG,6.96
6,TCTGCTAGGTCAAAGATGGTCAGCTAATCTGCTA,3.55
7,TGAATGAGGCTATAAGATCAGGGAACGTTGCAAA,-0.518
8,CCAACTAGGTCACGAAAGGTCAAAGTCGAATGAC,7.46
9,TAGCCTAGGTCATGGGCCAATATACCACGCGAAC,4.48
10,CCTACTGGGCCATCCAGAGGTCATTGATCATATG,2.46
11,ACAGACGGGTGAGTGAAGGTAACTCAGCTGGACG,0.431
12,CTCGAAAGCTCGGTTGAGGTGAGTATACGGATAA,-0.222
13,TTTAGCAGGCCAGAGGGTCACTCAAGAGGTACGG,0.67
14,CCTCGGAGGACCGAAGGTCAGAGCTGTCCGCTTT,0.789
15,CGAACTAGGTAATCCAGGACAGTGAATACATTGA,-0.0818
16,GCGGCTAGGTCAACTGATGGTCAGCTAAAGCTCG,4
17,ATCTCTAGGTAACTAGTTCAGTGAAAGAGAGGAC,0.133
18,GCATATAGGTAATACAATGTGAAAGTCCGATTGT,0.12
19,CCTTACGGGTAAAGGTTATAGCACGGGTGGTACG,1.2
20,GGAACGAGGGCAAGTTGAGAGCAGAGTTTGATGG,1

# Tested on: LXRa:RXRa (NR concentration 270 nM, RXRa partner concentration 90 nM)
# Assay: as above
# In short: as §1
row,Sequence,PBM binding z-score
1,ACAGACAGGTGAGTGAAGCTAACTCAGCTGGACG,-0.375
2,ATCTCTAGGTAACAAAGTTCAGTGAATGCCGAAC,1.9
3,ACTATTAGTAGAGACGAGGGCAACCGATAGGTTG,0.0981
4,GCAGACAGGTGAAACGCCGGTAACTCAGGGTGGC,-0.144
5,ATCTCTAGGTAAGACTCAGTTCACTGAAGAACGC,0.841
6,CGTCCAAGGTCAATGCTATGTCAGTGAAAGCATT,4.8
7,CGTCCAAGGTCATAGGAGGTCAGTGAAGACAGAT,7.44
8,CGTCCAATGTCAGCAGGTCAGTGAAAGCGACGTG,0.255
9,CCTCCAAGGTCAGCAGGTCAGTGAAAGCGACGTG,3.58
10,TCTTGTAGATCAACAAGAGGTTAAGAAAGATCGA,2.13
11,GGAACGAGGGCATTCGTGTTGATAGCATGGCGAT,0.372
12,GCTAGCAGGCCATTTCGGTCACTCAATGACGGGC,-0.482
13,TCTAGTTGGTCACGGAGGTCTCACACGACGGGTA,0.613
14,ATATGTAGGTTCGCTGGGGTCATTCAGACTAGGC,3.93
15,CCAGACAGGTGAAAGGTAACACAGTCTGGTACGC,0.799
16,CGAACTAGGTCAAGGACAATGAATCTCCGCACGC,2.4
17,CAAACTAGGTCAAACGTCAAAGTCGAGCCAACCA,4.17
18,CCTTCCGGGTCACTCCAGGTTATAGCATCGGAGT,7.37
19,ACTAGCAGGACAAGGGTCACTCAAGATTAGTCCG,3.07
20,ACTCCGAGGACAAAGGTCAGAGCTACGCCAGTGA,4.4

row,Sequence,PBM binding z-score
1,CCTAGTTGGTCAAGGGCACACACGCTATAGGTAC,0.541
2,ACTCGGAGGACAAAGGTTAGAGCTACGCCAGTGA,1.08
3,CCTAGCAGCCCAGGGTCACTCAAGCATTTCGCTT,1.93
4,CGTCCAAGGTCATAGGAGGTCAGAGAAGACAGAT,7.71
5,CAAACTAGGTCATGAGGTCAAAGTCCGCTTCCCG,6.16
6,TCTGCTAGGTCAAAGATGGTCAGCTAATCTGCTA,3.06
7,TGAATGAGGCTATAAGATCAGGGAACGTTGCAAA,-0.611
8,CCAACTAGGTCACGAAAGGTCAAAGTCGAATGAC,8.21
9,TAGCCTAGGTCATGGGCCAATATACCACGCGAAC,3.55
10,CCTACTGGGCCATCCAGAGGTCATTGATCATATG,4.37
11,ACAGACGGGTGAGTGAAGGTAACTCAGCTGGACG,-0.164
12,CTCGAAAGCTCGGTTGAGGTGAGTATACGGATAA,-0.554
13,TTTAGCAGGCCAGAGGGTCACTCAAGAGGTACGG,0.761
14,CCTCGGAGGACCGAAGGTCAGAGCTGTCCGCTTT,1.42
15,CGAACTAGGTAATCCAGGACAGTGAATACATTGA,-0.39
16,GCGGCTAGGTCAACTGATGGTCAGCTAAAGCTCG,2.78
17,ATCTCTAGGTAACTAGTTCAGTGAAAGAGAGGAC,0.11
18,GCATATAGGTAATACAATGTGAAAGTCCGATTGT,-0.102
19,CCTTACGGGTAAAGGTTATAGCACGGGTGGTACG,1.69
20,GGAACGAGGGCAAGTTGAGAGCAGAGTTTGATGG,0.529
